Measured values published in PubChem BioAssay AID2540 (Sanford-Burnham Center for Chemical Genomics, 2010).
Screen size: about 330,000 compounds; about 4,100 (1.2%) were called active. The list comes from a sample in which actives are over-represented; it also holds similar structures and randomly drawn compounds. A number with no mark means an inactive call. Rule as the data show it: active = inhibition above about 50%; inactive = the rest.

These molecules were tested against Sentrin-specific protease 8 (Homo sapiens) (UniProt Q96LD8) (assay: SENP8 protease inhibitors, primary screen, biochemical, luminescence (AID 2540)). Settings: purified SENP8, Z-RLRGG-aminoluciferin cleavage, at 10 µM, stronger effect = higher value.
Sequence of Sentrin-specific protease 8 (Homo sapiens) (Q96LD8 whole entry, looked up): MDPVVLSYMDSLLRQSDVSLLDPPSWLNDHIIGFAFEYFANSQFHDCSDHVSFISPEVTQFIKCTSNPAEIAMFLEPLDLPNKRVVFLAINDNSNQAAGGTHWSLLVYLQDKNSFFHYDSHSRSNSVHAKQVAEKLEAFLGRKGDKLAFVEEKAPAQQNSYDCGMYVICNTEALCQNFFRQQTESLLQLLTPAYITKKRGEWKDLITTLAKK
In the case of `CCOC(=O)c1ccc(Nc2cc(C)nc3nc(C)nn23)cc1`, the inhibition is reported as 7.18%. In the case of `Cc1ccccc1NCC(=O)N/N=C\c1ccc([N+](=O)[O-])s1`, the inhibition is reported as 33%. For `CC(=NCc1ccco1)c1c(C(F)(F)F)[nH]n(-c2nc3ccccc3s2)c1=O`, the inhibition was 94.7% (active). Molecule `COc1ccc(C(=O)NC(=S)Nc2ccc(Cl)cn2)cc1OC` has an inhibition of -13.1%. With `Cn1nnnc1-c1cc(Cl)cc(Cl)c1` the inhibition was 3.44%. Molecule `COc1ccc(OC)c(NC(=O)c2cnn(-c3ccccc3Cl)c2NC(=O)c2ccco2)c1` has an inhibition of 7.71%. Work on `O=C(Nc1cccc2cccnc12)c1cccc(Cl)c1` yielded an inhibition of 8.84%. Work on `O=C(Nc1cccc(Cl)c1)Nc1ccccc1NS(=O)(=O)c1cccs1` yielded an inhibition of 11.3%. `S=c1[nH]nc(-c2cc(-c3ccsc3)n[nH]2)n1-c1ccccc1` was tested, and the inhibition was 2.29%. With `Cc1cccc(NS(=O)(=O)c2ccc(C)c(C(N)=O)c2)c1` the inhibition was 0.196%. Work on `COc1ccc(C2OCC3(CO2)SC(=O)NC3=O)cc1OC` (configuration not stated) yielded an inhibition of -5.03%. Work on `Cc1cc(/C=N/NC(N)=O)c(C)n1C1CCCCC1` yielded an inhibition of -15.2%. In the case of `O=C(Nc1ccc(NC(=O)c2ccc3c(c2)OCO3)cc1)c1cccc(Cl)c1`, the inhibition is reported as -4.6%. With `Clc1ccc(Nc2nc(-c3cccs3)cs2)nc1` the inhibition was 10.9%. In the case of `CCC(C)NC(=O)/C=C/c1ccc(S(=O)(=O)NCc2ccco2)cc1` (configuration not stated), the inhibition is reported as -7.51%. `CC(C)NC(=O)/C(C#N)=C\c1ccc(N(C)C)c(Br)c1` gave an inhibition of -4.03%. Work on `C#Cc1ccc([C@@H]2C=C(C(=O)O)O[C@H](OCCCCO)C2)cc1` yielded an inhibition of -9.34%. Molecule `Fc1ccc2nc(Nc3nc4c(s3)CCCC4)sc2c1` has an inhibition of 3.05%. `COc1ccc(C(=O)/C=C/Nc2ccccn2)cc1` was tested, and the inhibition was 95.5% (active). Work on `Cc1cc(C)c(NC(=S)N2CCCC2C(=O)O)c(C)c1` (configuration not stated) yielded an inhibition of -2.97%. Work on `N#Cc1c(N)sc2c1CCN(C(=O)OCc1ccccc1)C2` yielded an inhibition of 2.15%. `Cc1noc(C)c1/C=N/Nc1ccc2ccccc2n1` gave an inhibition of -8.03%. Work on `Cc1cc(=O)oc2c(C(=O)c3ccccc3)c(OCC(N)=O)ccc12` yielded an inhibition of 5.39%. With `CC1(C)C/C(=N/Nc2ccc([N+](=O)[O-])cc2[N+](=O)[O-])C(C)(C)O1` the inhibition was -5.03%. In the case of `O=C(CNCc1ccco1)Nc1cc(S(=O)(=O)N2CCOCC2)ccc1N1CCCC1`, the inhibition is reported as -6.3%. With `O=C(COC(=O)c1ccccn1)NNC(=O)c1ccc(Br)cc1` the inhibition was 0.814%. With `COc1ccc(C(=O)Nc2ccc(F)cc2F)cc1` the inhibition was 65.2% (active). In the case of `N#C/C(=C\c1cccnc1)C(=O)Nc1ccc(SC(F)F)cc1`, the inhibition is reported as 7.81%. Work on `O=C(NCCCN1CCCC1=O)C(=O)NCC1OCCN1S(=O)(=O)c1ccc(Br)cc1` (configuration not stated) yielded an inhibition of -0.009%. Molecule `CCCN1CC=C2C(C#N)=C(N)C(C#N)(C#N)C(c3cc(OC)ccc3OC)C2C1` (configuration not stated) has an inhibition of 0.594%. For `CCOc1ccc(C(O)Cn2c(=N)n(CCN3CCCCC3)c3ccccc32)cc1` (configuration not stated), the inhibition was 4.64%. Work on `CCC1C/C(=C/c2cccs2)C(=O)/C(=C/c2cccs2)C1` (configuration not stated) yielded an inhibition of -8.62%. `CCOc1ccccc1C1CC(c2ccc(Cl)cc2)Nc2nc(N)nn21` (configuration not stated) gave an inhibition of 0.924%. `O=C(C[C@@H]1C/C=C\CCC(=O)OC[C@@H]2CCCN2C1=O)NCCO` was tested, and the inhibition was -14.7%. Molecule `Cc1nc(N2CCCCC2)sc1C=O` has an inhibition of 1.41%. In the case of `CC/C(Cc1ccccc1)=N/NC(=O)CCn1nnc2ccccc21`, the inhibition is reported as 2.91%. With `O=C(Nc1cccc2ccccc12)c1onc2c1CCCC2` the inhibition was 71.5% (active). With `CCC1Nc2ncnc(N3CCN(c4ccccc4)CC3)c2N(Cc2ccc(Cl)cc2)C1=O` (configuration not stated) the inhibition was -14%. `COc1ccc(-c2csc(Nc3ccccn3)n2)cc1` was tested, and the inhibition was 85.4% (active). In the case of `CC(C)CC(=O)N/C(N)=N/c1nc2ccccc2s1`, the inhibition is reported as 17%. Work on `CCCC(=O)Nc1cccc(NC(=S)NC(=O)C(C)Oc2ccc(Cl)cc2Cl)c1` (configuration not stated) yielded an inhibition of -4.44%. Molecule `CC(=O)N1CCN(C(=O)c2cccc(S(=O)(=O)Nc3ccc(C)cc3)c2)CC1` has an inhibition of -6.08%. `CCCCSc1nnc(-c2ccc(C)cc2)o1` gave an inhibition of 33.5%. In the case of `O=C(CSC(=S)N1CCOCC1)c1ccccc1`, the inhibition is reported as 59.3% (active). In the case of `O=c1oc2cc(O)ccc2cc1-c1ccc(F)cc1`, the inhibition is reported as 95.4% (active). In the case of `O=C1/C(=C/c2cccs2)CCC1C1CCCC1` (configuration not stated), the inhibition is reported as 80.6% (active). `COc1ccc(/C=N/OCC(=O)N(Cc2ccccc2)c2ccccc2C(=O)O)cc1` showed an inhibition of -0.249%. Work on `Brc1ccccc1CN1CCC(Cc2ccccc2)CC1` yielded an inhibition of 3.24%. `COc1ccccc1C1=CC(=O)C[C@H](c2ccc(F)cc2)C1` showed an inhibition of -4.36%. For `CC(=O)Nc1cccc(C(=O)OCC(=O)c2ccc3c(c2)OCO3)c1`, the inhibition was 67.1% (active). `C/C(=N\NC(=O)CNC(=O)C(c1ccccc1)c1ccccc1)c1ccc(C)cc1` gave an inhibition of -7.34%. Molecule `CC(=O)Oc1ccc(-c2nc3c(C)cccc3c(=O)o2)cc1` has an inhibition of -1.45%. Molecule `N#CCCN(C(=O)COC(=O)c1ccc2c(c1)OCCO2)c1ccccc1` has an inhibition of 10%. Work on `NC(=O)[C@H]1CC2(CC(c3cccc(NC(=O)[C@H]4CCC(=O)N4)c3)=NO2)CN1C(=O)c1ccccc1C(=O)c1ccccc1` (some centres not stated) yielded an inhibition of 2.84%. `Cc1ccc(C(=O)N/C(=C/c2cccnc2)C(=O)O)cc1` was tested, and the inhibition was -10.8%. `Cc1cc(C)nc(NC(=O)c2cccc([N+](=O)[O-])c2)c1` was tested, and the inhibition was -2.37%. `CNS(=O)(=O)c1cccc(C(=O)OCC(=O)N2c3ccccc3NC(=O)C2(C)C)c1` gave an inhibition of -16.6%. `NC(=O)c1ccc(Nc2ccc3nonc3c2[N+](=O)[O-])cc1` was tested, and the inhibition was 2.67%. Work on `CC12CCC(=O)N1C(C(=O)Nc1ccc(F)c(F)c1F)CS2` (configuration not stated) yielded an inhibition of -5.83%. Work on `CCC(C)Cn1c(O)cc2nn(-c3nc4ccccc4s3)c(=O)c-2c1C` (configuration not stated) yielded an inhibition of 48%. `Cc1ccc(NC(=O)c2ccc(S(=O)(=O)NCC3CCCO3)cc2)cc1C` (configuration not stated) showed an inhibition of 9.11%. `CC(=O)c1ccc(S(=O)(=O)NC2CC(=O)N(c3ccc4c(c3)OCCO4)C2)cc1` (configuration not stated) showed an inhibition of -4.2%. With `c1ccc2sc(NN=C3CCCC3)nc2c1` the inhibition was 72% (active). In the case of `Cc1ccc2sc(NNC(=O)c3ccc4c(c3)OCCO4)nc2c1C`, the inhibition is reported as -5.8%. `Brc1ccc(-c2nnc(-c3ccccc3)o2)o1` gave an inhibition of 35.5%. `Cc1cccc(NC(=O)c2cc(N3C(=O)CCC3=O)ccc2Cl)n1` showed an inhibition of -1.19%. For `COc1ccc(C(=O)OCC(=O)c2cc(C)n(CC3CCCO3)c2C)cc1[N+](=O)[O-]` (configuration not stated), the inhibition was -17.7%. `COc1cc(NC(=O)COC(=O)c2ccc([N+](=O)[O-])s2)cc(OC)c1OC` was tested, and the inhibition was 63.8% (active). With `O=C(/C=C/c1ccc2c(c1)OCCO2)c1ccc(O)cc1` the inhibition was 76.9% (active). Molecule `CCCc1cc(=O)[nH]c(SCc2ccc(C#N)cc2)n1` has an inhibition of 0.541%. For `COc1cc(C#Cc2ccc3cc(CCCO)oc(=O)c3c2)cc(OC)c1`, the inhibition was 69.6% (active). In the case of `Cc1ccsc1C(=O)N/N=C/c1ccc([N+](=O)[O-])cc1`, the inhibition is reported as 73.3% (active). `COc1ccc(CNc2c(CO)cnc3c2cnn3C)cc1` was tested, and the inhibition was 3.66%. `COC(=O)c1ccc(/C=C/c2c(-c3ccc(OC)cc3)sc3ccccc23)cc1` showed an inhibition of -2.53%. With `COc1ccc(C(=O)COC(=O)c2ccc([N+](=O)[O-])s2)cc1OC` the inhibition was 61.6% (active). `COc1ccc(OC)c(S(=O)(=O)NCCC(C)C)c1` gave an inhibition of 0.429%. Molecule `O=c1ccnc(Nc2ccc(Cl)cc2)[nH]1` has an inhibition of -3.3%. Work on `CCn1nc(C)c(/C=N/NC(=O)Cc2ccc(Cl)cc2)c1C` yielded an inhibition of -9.56%. `Cc1cccc(/C(N)=N/OC(=O)c2ccccc2Cl)c1` was tested, and the inhibition was 94.7% (active). With `Cc1ccsc1C(=O)NC1CCCCC1C` (configuration not stated) the inhibition was -2.42%. `COC(=O)c1ccc(/C=N/N2C(C)CCCC2C)cc1` (configuration not stated) was tested, and the inhibition was -6.16%. For `O=C(Nc1ccccc1C(=O)NCC1CCCO1)c1ccccc1F` (configuration not stated), the inhibition was -12.9%. Work on `O=C(CCc1ccccc1)Nc1ccc(NC(=O)C2CC2)nc1` yielded an inhibition of -0.592%. For `CC(C)N(C(=O)Cn1c(SCC(=O)N2CCN(c3ccccc3)CC2)nc2ccccc21)C(C)C`, the inhibition was 3.06%. `O=C(NCCc1ccco1)C(=O)NCCC1CCCCN1S(=O)(=O)c1ccccc1` (configuration not stated) showed an inhibition of 2.72%. With `Cc1cc(N=Nc2ccc3ccccc3c2)ccc1O` the inhibition was 95.5% (active). `CN(C)c1cc(-c2ccc(F)cc2)oc(=O)c1Cl` was tested, and the inhibition was 2.47%. `Cc1onc(C(=O)Nc2ccc3c(c2)OCO3)c1[N+](=O)[O-]` was tested, and the inhibition was -9.15%. `Cc1ccc(CNC(=O)CCNS(=O)(=O)c2ccc(Br)s2)cc1` gave an inhibition of -3.11%. `CCN(c1ccccc1)S(=O)(=O)c1cc2c(cc1C)n(C)c(=O)c(=O)n2C` showed an inhibition of -13.5%. `N#C/C=C1\Sc2ccccc2C(=O)N1CC(=O)N1CCN(S(=O)(=O)c2ccccc2)CC1` was tested, and the inhibition was -2.48%. `CC(C)(C)C(=O)CSc1ccc(S(=O)(=O)N2CCCC2)cn1` gave an inhibition of 0.226%. For `O=C(COC(=O)c1ccc(O)cc1O)NNC(=O)c1cccs1`, the inhibition was -4.38%. With `COc1ccc(NC(=O)C2COc3ccccc3O2)cc1` (configuration not stated) the inhibition was -15.1%. For `CN(c1ccc2nc3ccccc3c(=O)n2n1)C1CCCCC1`, the inhibition was 92.6% (active). Molecule `CCOC(=O)N1CCN(c2c(NCCN3CCN(c4ccccc4F)CC3)c(=O)c2=O)CC1` has an inhibition of -9.98%. `O=C1CCC(C(=O)N2CCN(c3ccccc3Cl)CC2)CN1CC1CCCCC1` (configuration not stated) gave an inhibition of -2.96%.
